Where “and” joins values, the source holds several entries; their conditions need not be identical. Equal values may be shown once. Among all 5,500 compounds or so, about 2,000 (36%) were called active. Not shown: some 18% with an inconclusive outcome. No stated cut-off is given here; in the data, active means normalized growth mostly below about 0.91 (no sharp cut-off); inconclusive means no clear call, values can overlap the other calls; inactive means mostly above about 0.92. The list shows a part of the results.
Test: chemical genetic growth profiling, strain panel (AID 1159580);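 further: tested at 20 µM; growth read once vehicle control cultures reached saturation at 30 °C; 1 = growth at the plate median or of vehicle wells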
Details: S. cerevisiae deletion strains, growth OD

CC(=O)[C@H]1CCC2C3CCC4=CC(=O)CC[C@]4(C)C3CC[C@@]21C (some centres not stated)
normalized growth (locus YAL013W, strain DEP1, stronger effect = lower value): 0.963 (inactive) | normalized growth (locus YAL021C, strain ccr4, stronger effect = lower value): 0.901 (active) | normalized growth (locus YAL026C, strain drs2, stronger effect = lower value): 0.936 (inactive) | normalized growth (locus YAL030W, strain snc1, stronger effect = lower value): 0.975 (inactive) | normalized growth (locus YBL061C, strain skt5, stronger effect = lower value): 0.968 (inactive) | normalized growth (locus YBR009C, strain hhf1, stronger effect = lower value): 0.909 (inactive) | normalized growth (locus YBR021W, strain FUR4, stronger effect = lower value): 0.93 (inactive) | normalized growth (locus YBR023C, strain chs3, stronger effect = lower value): 0.957 (inactive) | normalized growth (locus YBR171W, strain sec66, stronger effect = lower value): 0.933 (inactive) | normalized growth (locus YBR229C, strain ROT2, stronger effect = lower value): 0.981 (inactive) | normalized growth (locus YBR231C, strain swc5, stronger effect = lower value): 0.951 (inactive) | normalized growth (locus YBR279W, strain paf1, stronger effect = lower value): 0.994 (inactive) | normalized growth (locus YCL011C, strain gbp2, stronger effect = lower value): 0.971 (inactive) | normalized growth (locus YCL016C, strain dcc1, stronger effect = lower value): 0.963 (inactive) | normalized growth (locus YCL029C, strain bik1, stronger effect = lower value): 0.735 (active) | normalized growth (locus YCL061C, strain MRC1, stronger effect = lower value): 0.955 (inactive) | normalized growth (locus YCL069W, strain vba3, stronger effect = lower value): 0.976 (inactive) | normalized growth (locus YCR088W, strain abp1, stronger effect = lower value): 0.99 (inactive) | normalized growth (locus YDL005C, strain med2, stronger effect = lower value): 0.987 (inactive) | normalized growth (locus YDL035C, strain GPR1, stronger effect = lower value): 0.936 (inactive) | normalized growth (locus YDL040C, strain nat1, stronger effect = lower value): 0.981 (inactive) | normalized growth (locus YDL074C, strain BRE1, stronger effect = lower value): 0.862 (inactive) | normalized growth (locus YDL101C, strain DUN1, stronger effect = lower value): 0.977 (inactive) | normalized growth (locus YDL134C, strain PPH21, stronger effect = lower value): 0.962 (inactive) | normalized growth (locus YDL185W, strain tfp1, stronger effect = lower value): 0.923 (inactive) | normalized growth (locus YDL192W, strain arf1, stronger effect = lower value): 0.719 (active) | normalized growth (locus YDR001C, strain nth1, stronger effect = lower value): 0.98 (inactive) | normalized growth (locus YDR069C, strain doa4, stronger effect = lower value): 0.963 (inactive) | normalized growth (locus YDR101C, strain arx1, stronger effect = lower value): 0.908 (active) | normalized growth (locus YDR137W, strain rgp1, stronger effect = lower value): 0.49 (active) | normalized growth (locus YDR150W, strain NUM1, stronger effect = lower value): 0.983 (inactive) | normalized growth (locus YDR159W, strain sac3, stronger effect = lower value): 0.879 (inactive) | normalized growth (locus YDR162C, strain NBP2, stronger effect = lower value): 0.583 (active) | normalized growth (locus YDR195W, strain ref2): 1.29 [resistant] (active) | normalized growth (locus YDR297W, strain sur2, stronger effect = lower value): 0.972 (inactive) | normalized growth (locus YDR318W, strain mcm21, stronger effect = lower value): 0.671 (active) | normalized growth (locus YDR334W, strain swr1, stronger effect = lower value): 0.985 (inactive) | normalized growth (locus YDR335W, strain msn5, stronger effect = lower value): 0.948 (inactive) | normalized growth (locus YDR388W, stronger effect = lower value): 0.854 (active) | normalized growth (locus YDR392W, strain spt3, stronger effect = lower value): 0.247 (active) | normalized growth (locus YDR502C, strain sam2, stronger effect = lower value): 0.77 (active) | normalized growth (locus YEL003W, strain gim4, stronger effect = lower value): 0.931 (inactive) | normalized growth (locus YEL037C, strain rad23, stronger effect = lower value): 0.974 (inactive) | normalized growth (locus YEL061C, strain CIN8 (second series), stronger effect = lower value): 0.972 (inactive) | normalized growth (locus YEL061C, strain CIN8, stronger effect = lower value): 0.971 (inactive) | normalized growth (locus YER015W, strain faa2, stronger effect = lower value): 0.969 (inactive) | normalized growth (locus YER016W, strain bim1, stronger effect = lower value): 0.953 (inactive) | normalized growth (locus YER110C, stronger effect = lower value): 0.916 (inactive) | normalized growth (locus YER111C, strain swi4, stronger effect = lower value): 0.954 (inactive) | normalized growth (locus YER155C, strain BEM2 (second series), stronger effect = lower value): 0.555 (active) | normalized growth (locus YER155C, strain BEM2, stronger effect = lower value): 0.991 (inactive) | normalized growth (locus YER167W, strain BCK2, stronger effect = lower value): 0.93 (inactive) | normalized growth (locus YFR010W, strain ubp6, stronger effect = lower value): 0.994 (inactive) | normalized growth (locus YGL078C, strain dbp3, stronger effect = lower value): 0.961 (inactive) | normalized growth (locus YGL086W, strain mad1, stronger effect = lower value): 0.743 (active) | normalized growth (locus YGL167C, strain pmr1, stronger effect = lower value): 0.94 (inactive) | normalized growth (locus YGL173C, strain kem1, stronger effect = lower value): 0.91 (inactive) | normalized growth (locus YGL227W, strain vid30, stronger effect = lower value): 0.999 (inactive) | normalized growth (locus YGL240W, strain doc1, stronger effect = lower value): 0.906 (inactive) | normalized growth (locus YGL248W, strain PDE1, stronger effect = lower value): 0.968 (inactive) | normalized growth (locus YGL253W, strain hxk2, stronger effect = lower value): 0.879 (active) | normalized growth (locus YGR078C, strain PAC10, stronger effect = lower value): 0.898 (inactive) | normalized growth (locus YGR135W, strain pre9, stronger effect = lower value): 0.731 (active) | normalized growth (locus YGR229C, strain SMI1, stronger effect = lower value): 1.02 (inactive) | normalized growth (locus YGR252W, strain gcn5, stronger effect = lower value): 0.924 (inactive) | normalized growth (locus YHR013C, strain ard1, stronger effect = lower value): 1.06 (inactive) | normalized growth (locus YHR027C, strain rpn1, stronger effect = lower value): 0.97 (inactive) | normalized growth (locus YHR030C, strain SLT2, stronger effect = lower value): 0.925 (inactive) and 0.973 (inactive) | normalized growth (locus YHR079C, strain IRE1 (second series), stronger effect = lower value): 0.85 (active) | normalized growth (locus YHR079C, strain IRE1, stronger effect = lower value): 0.984 (inactive) | normalized growth (locus YHR094C, strain hxt1, stronger effect = lower value): 0.907 (active) | normalized growth (locus YHR129C, strain ARP1, stronger effect = lower value): 0.973 (inactive) | normalized growth (locus YHR142W, strain chs7, stronger effect = lower value): 0.85 (active) | normalized growth (locus YHR200W, strain rpn10, stronger effect = lower value): 0.884 (active) | normalized growth (locus YIL066C, strain RNR3, stronger effect = lower value): 0.902 (inactive) | normalized growth (locus YIL073C, strain SPO22, stronger effect = lower value): 0.893 (inactive) | normalized growth (locus YIL125W, strain kgd1, stronger effect = lower value): 0.958 (inactive) | normalized growth (locus YIR030C, strain dcg1, stronger effect = lower value): 0.922 (active) | normalized growth (locus YJL092W, strain hpr5, stronger effect = lower value): 0.969 (inactive) | normalized growth (locus YJL095W, strain BCK1 (second series), stronger effect = lower value): 0.869 (active) | normalized growth (locus YJL095W, strain BCK1, stronger effect = lower value): 0.777 (active) and 0.981 (inactive) | normalized growth (locus YJL115W, strain asf1, stronger effect = lower value): 0.98 (inactive) | normalized growth (locus YJL129C, strain trk1, stronger effect = lower value): 0.865 (active) | normalized growth (locus YJL134W, strain LCB3, stronger effect = lower value): 0.98 (inactive) | normalized growth (locus YJL154C, strain vps35, stronger effect = lower value): 0.986 (inactive) | normalized growth (locus YJL164C, strain tpk1, stronger effect = lower value): 0.929 (inactive) | normalized growth (locus YJL166W, strain qcr8, stronger effect = lower value): 0.916 (inactive) | normalized growth (locus YJL168C, strain set2, stronger effect = lower value): 0.934 (inactive) | normalized growth (locus YJL187C, strain SWE1 (second series), stronger effect = lower value): 0.96 (inactive) | normalized growth (locus YJL187C, strain SWE1, stronger effect = lower value): 0.969 (inactive) | normalized growth (locus YJR043C, strain POL32, stronger effect = lower value): 0.986 (inactive) | normalized growth (locus YJR066W, strain TOR1, stronger effect = lower value): 0.93 (inactive)

From PubChem BioAssay AID1159580 (chemical genetic matrix, 2015)
